# Results reported in PubChem BioAssay (NCI).
# The panel holds about 83,000 compounds, 20% with a hit somewhere; the sample as a whole holds those more often.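 Step 1: grow cells in 96-well plates. Step 2: add test compound at a single concentration. Step 3: incubate 48 h. Step 4: record percent growth.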 A number with no mark means an inactive call. Active and inactive are the calls of the source. How the source made its calls: active means growth percent below 10; inactive means the rest.
# How the values were obtained:
# Test in all cases: NCI-60 one-dose screen, 48 h (100 = growth as untreated, 0 = no growth, -100 = all killed)
# Settings in all cases: 10 µM unless noted
# [1] = tested on: SK-MEL-2 melanoma
# [2] = tested on: EKVX NSCLC
# [3] = tested on: SN12C renal
# [4] = tested on: UO-31 renal
# [5] = tested on: TK-10 renal
# [6] = tested on: ACHN renal
# [7] = tested on: CAKI-1 renal
# [8] = tested on: A498 renal
# [9] = tested on: CCRF-CEM leukemia
# [10] = tested on: MOLT-4 leukemia
Structure (SMILES),growth [1],growth [2],growth [3],growth [4],growth [5],growth [6],growth [7],growth [8],growth [9],growth [10]
Oc1ccccc1/C=N\NC(=S)Nc1ccc(F)cc1,18.5%,29.8%,36.6%,7.46% (active),49.1%,13.8%,-4.58% (active),91.9%,14%,7.67% (active)
O=S(=O)(NCCNc1cc(-c2cn(-c3ccccc3)nc2-c2cccc(O)c2)ccn1)c1cccc(F)c1,53.1%,46.6%,50.4%,23.5%,56%,36.3%,44.3%,57.4%,18.7%,18.5%
O=C1C(=O)N(CCCCn2cc(-c3ccccc3)nn2)c2ccccc21,122%,93.9%,94.3%,75.3%,136%,103%,92%,110%,97.2%,101%
O=[N+]([O-])c1cccc(/C=N\Nc2ccccc2)c1,42.1%,59.8%,74.7%,47.4%,98.7%,41.9%,59.9%,101%,59.5%,71.5%
O=c1[nH]ncc(Br)c1Br,45.1%,78.8%,63.6%,52%,65.8%,87.3%,86.4%,108%,27.6%,35.4%
CCN1CCN(C(=O)[C@]23CCC(C)(C)C[C@H]2C2=CC[C@@H]4[C@@]5(C)CC/C(=N/O)C(C)(C)[C@@H]5CC[C@@]4(C)[C@]2(C)CC3)CC1,95.6%,58.4%,16.2%,37%,136%,28.4%,54.3%,85.2%,38.3%,31%
O=C1/C(=C\c2ccco2)SC(=S)N1CCc1ccc(O)cc1,104%,91.1%,91.6%,54%,130%,96%,83.4%,97.1%,44.8%,82.2%
Cn1cc(-c2csc(-c3c[nH]c4ccccc34)n2)c2cccnc21,38.2%,42.5%,46.5%,57.2%,48%,51.8%,15.7%,13.5%,20.4%,44.4%
Cc1ccc2c(c1)c1nc3cc(C)c(C)cc3nc1n2CCN(C)C,35.8%,19.7%,13.5%,-10.4% (active),27.7%,-0.699% (active),2.44% (active),35.7%,26.4%,8.57% (active)
CCN1CCN(C(=O)[C@]23CCC(C)(C)C[C@@H]2C2=CC[C@@H]4[C@@]5(C)C/C(=C/c6cccnc6)C(=O)C(C)(C)[C@@H]5CC[C@@]4(C)[C@]2(C)CC3)CC1,41.9%,25.4%,29.5%,33.3%,52.4%,33.4%,31.5%,45.1%,33.4%,4.16% (active)
O=S(=O)(NCCNc1cc(-c2cn(-c3ccccc3)nc2-c2cccc(O)c2)ccn1)c1ccccc1,66.3%,73.1%,63.4%,37.4%,67.1%,57.8%,60.8%,70.5%,27.6%,25.1%
COc1ccc(/C=C(\C#N)c2cc3ccccc3n2S(C)(=O)=O)cc1,101%,85.9%,90.8%,56.2%,125%,91.2%,53.2%,99.2%,86%,89.8%
CN(C)c1cccc2[nH]c(-c3[nH]ncc3Nc3ccnc(N)n3)nc12,-60.4% (active),-17% (active),-7.45% (active),-9.8% (active),-30.1% (active),-1.92% (active),-45.9% (active),-79.4% (active),1.73% (active),1.65% (active)
COc1cc2c3c(c4c5ccccc5[nH]c4c2c(OC)c1OC)C(=O)N(O)C3=O,85.6%,97.1%,46.6%,10%,80.1%,20.6%,36%,-16.8% (active),18%,1.38% (active)
c1csc(-c2nc(-c3cc4ccccc4c(N4CCOCC4)n3)cs2)c1,47.4%,87.9%,92.4%,71.3%,123%,85.2%,84.5%,86.2%,107%,92.1%
CCSc1ncnc2c1ncn2C1OC(CO)C(O)C1O (stereo not given),63.4%,51.8%,34.4%,24.5%,37.6%,32.6%,32.2%,60.9%,23.4%,21.4%
Cn1c2c(Cl)c(Cl)ccc2c2c(C#N)c[nH]c(=O)c21,97.3%,98.9%,95.9%,89.9%,119%,93.4%,71.1%,89.5%,39.2%,95.7%
CC1(C)c2ccccc2C(=O)C1(Br)Cc1ccccc1 (stereo not given),103%,94.5%,95.4%,56.6%,105%,87.7%,50.5%,89.7%,26.4%,16.4%
COc1cc(-c2cc3cc(O)ccc3oc2=O)cc(OC)c1OC,92.7%,78.7%,93.6%,66.7%,104%,81.8%,84.6%,100%,94.5%,94.2%
COc1cnc2c(c1)C(=O)c1c-2n(CCCNCCN2CCOCC2)c(=O)c2cc([N+](=O)[O-])ccc12,19%,15.8%,4.54% (active),-85.8% (active),-0.695% (active),-69.6% (active),-29.5% (active),-86.7% (active),2.23% (active),-1.41% (active)
CC1(n2nnnc2N2CCCN(c3ncccc3N)CC2)CCC1,110%,97.5%,95.7%,92.4%,99%,99.2%,90.7%,93.3%,103%,99.3%
OCC1OC(n2cnc3c(Cl)ncnc32)CC1O (stereo not given),108%,113%,96.5%,76.9%,106%,95.6%,94.1%,106%,98.2%,91.9%
O=C(NC1=CC(=O)c2ccccc2C1=O)c1ccccc1,0.417% (active),9.48% (active),29.2%,-47.5% (active),53.3%,2.6% (active),29.6%,53.3%,8.93% (active),-16.9% (active)
COc1cc2nc(Cl)nc(Nc3cccc(C(=O)/C=C/c4ccc(Br)cc4)c3)c2cc1OC,92.4%,81.3%,80.8%,60.8%,172%,78.3%,72.8%,85.4%,31.3%,37.1%
Cc1ccc(-c2ccc(/C=C(\C#N)c3nc(-c4ccco4)cs3)o2)cc1,104%,52.1%,97.1%,79%,69.9%,98.6%,94.5%,106%,79.1%,94.6%
NCCNc1nc(-c2ccccc2)nc2nc(-c3ccccc3)oc12,107%,102%,80.6%,69.6%,119%,79%,73.9%,90%,91.5%,73.6%
Nc1c(C(=O)Nc2c(Cl)cccc2Cl)sc2nc3c(cc12)C(=O)CCC3,27.3%,76%,47.6%,48.3%,59.5%,50.9%,41.5%,2.03% (active),54.8%,65.3%

Structure (SMILES),growth [1],growth [2],growth [3],growth [4],growth [5],growth [6],growth [7],growth [8],growth [9],growth [10]
O=C(Nc1ccc(/C=C2\SC(=O)N(Cc3ccc(OC(F)(F)F)cc3)C2=O)cc1)c1ccc(Cl)c([N+](=O)[O-])c1,92.6%,91.1%,81.6%,67.9%,98.5%,89.3%,85.7%,82.2%,77%,78.4%
Cn1cc(-c2nc(-c3cn(C)c4ncccc34)cs2)c2ccccc21,28.6%,62.6%,52.8%,62.4%,50.5%,49.6%,28.3%,45.4%,47.1%,31.7%
COc1ccc(-c2n[nH]nc2-c2cc3ccccc3s2)cc1O,32.3%,41.9%,32.4%,40.5%,57%,44.4%,38.9%,1.86% (active),16%,15.1%
N#CC1C(=N)Cc2ccccc2-c2ccccc21 (stereo not given),31.1%,67.1%,54.2%,53.8%,78.1%,75%,29%,55.3%,62.6%,25.8%
COc1ccc(C(=O)c2ccc(C)cc2)c(OC)c1OC,60.3%,92.7%,91.8%,72.6%,97.7%,97.3%,64.8%,70.1%,89%,46.8%
Cn1cnc2c1c(=O)n(CCC(=O)Nc1ccc(F)cc1)c(=O)n2C,105%,107%,102%,92.7%,92.7%,114%,93.7%,96.8%,99.5%,106%
O=C(NO)c1ccc(Cn2c(=O)n(CCc3ccc(O)cc3)c(=O)c3ccccc32)cc1,74.5%,76.7%,79%,88.6%,84.7%,91.1%,95.2%,45.7%,9.36% (active),15.9%
CC1(C)[C@@H](O)CC[C@]2(C)[C@H]3CC[C@@H]4[C@H]5[C@H](C(=O)/C=C/c6ccc(C(F)(F)F)cc6)CC[C@]5(CO)CC[C@@]4(C)[C@]3(C)CC[C@@H]12,83.7%,71.2%,58.8%,46.7%,105%,25.9%,47.4%,-1.48% (active),28.4%,14%
COc1cc(/C=C/c2cc(/C=C/c3ccc(O)c(OC)c3)n(-c3ccc(Cl)cc3)c(=O)n2)ccc1O,92.6%,78.1%,80.8%,64.9%,118%,83.1%,92.9%,102%,44.2%,43%
Cn1c2ccccc2c2c3c(c4c5cccnc5[nH]c4c21)C(=O)N(O)C3=O,97.5%,85.9%,22.6%,31%,97.4%,17.8%,24%,109%,13.2%,0.301% (active)
CN(C)c1ccc(N)c2ccccc12,89.6%,49.2%,-62.2% (active),52.7%,128%,67.2%,69.4%,183%,41.8%,40.7%
COC(=O)[C@]12CC[C@@H](C)[C@H](C)[C@@H]1C1=CC[C@@H]3[C@@]4(C)CC(=O)[C@H](OC(=O)c5ccco5)[C@@]5(C)COC(=C45)C[C@@]3(C)[C@]1(C)CC2,8.78% (active),35.6%,36%,29.3%,38.5%,25.9%,28.7%,13.1%,25.1%,24.4%
Clc1ccccc1-c1nc(Nc2nc3ccccc3s2)nc(C(Cl)(Cl)Cl)n1,85.9%,54%,82.6%,14.3%,84.1%,6.55% (active),20.9%,58.3%,92.5%,86.3%
O=S(=O)(NCCNc1cc(-c2cn(-c3ccccc3)nc2-c2cccc(O)c2)ccn1)c1ccc(Br)cc1,20.7%,34.9%,34.4%,19.8%,46.1%,23.7%,43.2%,53.7%,9.77% (active),8.59% (active)
COc1ccc(OCC(CO)N2CCN(c3ccccc3)CC2)cc1 (stereo not given),106%,108%,97.2%,86.4%,109%,104%,90.6%,108%,112%,116%
O=C(NO)c1ccc(Cn2c(=O)n(-c3ccccc3)c(=O)c3ccccc32)cc1,5.92% (active),21.6%,44.1%,50.5%,28.1%,55.7%,56.9%,-10.7% (active),2% (active),-2.07% (active)
O=S(=O)(NCCNc1cc(-c2cn(-c3ccccc3)nc2-c2cccc(O)c2)ccn1)c1ccc(F)cc1,22.2%,56.1%,44.2%,20.1%,46.2%,27.3%,37.1%,36.2%,5.95% (active),4.37% (active)
Cc1cc2nc3c4cc(O)ccc4n(CCN(C)C)c3nc2cc1C,-42.9% (active),2.33% (active),3.51% (active),-37.5% (active),5.14% (active),-33.7% (active),-39% (active),9.28% (active),9.31% (active),1.9% (active)
C=C(C)[C@@H]1CC[C@]2(c3nnc(-c4ccncc4)o3)CC[C@]3(C)[C@H](CC[C@@H]4[C@@]5(C)CCC(=O)NC(C)(C)[C@@H]5CC[C@]43C)[C@@H]12,111%,95.1%,91.8%,76.6%,143%,98.7%,51.1%,99.3%,95%,85.6%
CC(=O)c1c(C)[nH]c(-c2nc3ccc(N4CCN(C)CC4)cc3[nH]2)c1-c1ccc2c(c1)OCCO2,76.4%,45.2%,58.5%,9.19% (active),1.44% (active),29.3%,13.3%,45.5%,50.3%,58.3%
Cc1ccccc1-c1nc(C(Cl)Cl)nc2cc(-c3ccccc3)nn12,101%,57.8%,81.4%,57.2%,65.1%,41.1%,44.8%,85.4%,102%,83.9%
Nc1ccc(Cl)cn1,107%,97.4%,107%,86.7%,106%,109%,90.5%,96.4%,107%,102%
COc1cccc(-c2nn(-c3ccccc3)cc2-c2ccnc(NCCNS(=O)(=O)c3ccc(Cl)cc3)c2)c1,13.4%,32.1%,33.9%,15.8%,41.5%,26.6%,32.2%,45.9%,15.3%,1.18% (active)
CN(C)CCCC1(c2ccc(F)cc2)OCc2cc(-c3ccc(C(F)(F)F)nc3)ccc21 (stereo not given),94.2%,76.1%,75.1%,55.5%,82.4%,83.1%,55.4%,89.8%,69.1%,53.6%
Brc1ccc(Cn2nnnc2-c2ccn(-c3ccccc3)n2)cc1,63.5%,69.8%,68.5%,69.2%,77.6%,70.7%,58.2%,52.5%,56.7%,52.4%
Nc1ccccc1NC(=O)c1ccc(CN2CCC/C(=C\c3ccccn3)C2=O)cc1,27%,33.2%,48.2%,25.4%,14.2%,20.6%,17.7%,7.96% (active),16.7%,7.84% (active)
